# Whole data set: some 13,000 compounds, median “IFI” near 4, cut for the highest 2% near 17. The sample as a whole holds a higher share of the highest values than the screen did.
# Assay: GSK_TCMDC: Inhibition Frequency Index (IFI). The number of non-kinase HTS assays where a compound showed > 50 % inhibition, expressed as a percentage of the number of such assays in which the compound was tested
# Format: functional
row,SMILES,IFI [%]
1,Cc1[nH]c(C)c(-c2ccc(-c3ccc(OC(F)(F)F)cc3)nc2)c(=O)c1Cl,1.69
2,CCN(CC)CCCC(C)N=c1cc(C=Cc2ccc([N+](=O)[O-])cc2)[nH]c2ccc(OC)cc12 (stereo not given),1.65
3,O=C1CCCN1CCCNCc1cccc(-c2cccc(-c3nc4cc(F)ccc4[nH]3)c2)c1,4.85
4,CN1CCN(c2ccc(Nc3c(C(N)=O)cnc4cc(-c5ccoc5)ccc34)cc2)CC1,4.73
5,CN(Cc1cccc(F)c1)C1CCN(c2cc(NC(=O)c3cccc(F)c3)ccn2)CC1,0
6,OC(CNc1ccnc(Nc2cccc(Cl)c2)n1)c1ccc(C(F)(F)F)cc1 (stereo not given),11
7,Cc1cc(OCCCNc2nc(NCCc3ccc(O)cc3)nc(N3CCNCC3)n2)c(Cl)c(C)c1Cl,18.5
8,CS(=O)(=O)c1ccc2[nH]c(-c3cc(-c4cccc(F)c4)cnc3N)nc2c1,6.45
9,Cc1ccc(CNC(=O)[C@H](Cc2ccccc2)Nc2cc(C)nc(NCc3ccccc3C)n2)cc1,4.88
10,C=CCc1ccc(C[C@H](NC(=O)OC(C)(C)C)C(=O)OC)cc1,18.9
11,O=C(Nc1ccc(Cl)cc1)Nc1ccc2nonc2c1,12.8
12,COc1ccccc1CCNc1nc(C)cc(N[C@@H](Cc2ccccc2)C(=O)NCc2cccs2)n1,9.76
13,COc1ccc(OCCCON2C(=N)N=C(N)NC2(C)C)cc1,2.88
14,CC1(CCc2ccccc2)N=C(Nc2ccc(Cl)cc2)N=C(N)C1c1ccc(Cl)c(Cl)c1 (stereo not given),26.6
15,O=C(Nc1ccc2c(c1)CCNCC2)c1ccc(-c2ccc(Cl)cc2)cc1,9.66
16,CCc1c(C(=O)NC2CCC(N3CCC(c4ccccc4OC)CC3)CC2)[nH]c2ccc(OC)cc12 (stereo not given),6.45
17,CCN(CC)CCOc1ccc(NC(=O)c2oc3ccccc3c2C=Cc2ccccc2)cc1,18.5
18,CC(CN(C)C)C(=O)Nc1cccc(-c2cccc(-c3nc4ccccc4[nH]3)c2)c1 (stereo not given),5.41
19,Cc1cc(N[C@@H](Cc2ccccc2)C(=O)NCCOc2ccccc2)nc(NCCc2cccs2)n1,11.6
20,Cc1ccc(NC(=O)c2ccc(Cl)cc2)cc1-c1ccc(C(=O)Nc2ccncc2)cc1,15.5
21,O=C(/C=C/c1ccc(Cl)c(Cl)c1)NC1CCC(CN2CCC(c3nc4cccnc4[nH]3)CC2)CC1 (stereo not given),4.96
22,Cc1cc(NCCc2ccccc2)nc(NC(=N)Nc2cccc(F)c2)n1,6.77
23,O=C(NC1CCC(N2CCC(O)(c3ccc(F)cc3)CC2)CC1)c1cc2ccccc2[nH]1 (stereo not given),1.54

row,SMILES,IFI [%]
1,CCCCNS(=O)(=O)c1ccc(NC(=O)c2cc([N+](=O)[O-])ccc2Cl)cc1,5.17
2,Nc1ccc(-c2ccc(NC(=O)Nc3cc(C(F)(F)F)ccc3F)cc2)cn1,1.32
3,O=C(Cn1cc(C(F)(F)F)cc(Cl)c1=O)N1CCN(S(=O)(=O)c2ccc(Cl)cc2)CC1,0
4,Cc1c(-c2cccc(C(C)(C)NCCCN3CCCCC3)c2)cnc(N)c1C,0.74
5,CC(C)c1ccc(C=CC(=O)N2CCC(CCN3CCC(c4c[nH]c5ccccc45)CC3)CC2)cc1,7.19
6,N#Cc1cccc(CN2CCCN(Cc3ccc(C(=O)Nc4ccc(Cl)cc4)cc3)CC2)c1,7.87
7,Cc1cccc2nc(-c3ccc(-c4cccc(CNCCN5CCNCC5)c4)cc3)[nH]c12,6.93
8,CC(C)CNCc1ccc(-c2cccc(CNc3ccc4ncccc4c3)c2)cc1,8.51
9,NC(=O)c1ccc(C(=O)Nc2cccc(-c3ccc(-c4nc5cc(C(F)(F)F)ccc5[nH]4)cc3)c2)cc1,2.59
10,c1ccc2cc(CNCCCN3CCN(CCCNCc4ccc5ccccc5c4)CC3)ccc2c1,11.7
11,C/C=C/C=C/C1=NCCc2cc(OCCC)ccc21,8.76
12,CCc1cn(CCOC)c2ccc(C(=O)N[C@@H](Cc3ccccc3)[C@H](O)CNC(C)(C)CCCC(C)C)cc12,5.07
13,Cc1ccc(NC(=O)c2ccc(N3CCN(c4ccncc4)CC3)cc2)cc1F,6.9
14,CCn1cc(-c2nc(-c3cc(OC)cc(OC)c3)no2)c(=O)c2ccccc21,4.35
15,Cc1ccccc1CN1CCCN(Cc2ccc(C(=O)Nc3ccc(C(C)(C)C)cc3)cc2)CC1,18.4
16,N=C1N=C(N)NCN1OCc1ccc(Cl)c(Cl)c1,0.72
17,Cc1cc(=NN=Cc2ccc(F)cc2)c2cc(F)ccc2[nH]1,2.86
18,CCNC(=O)Nc1ccc(N(C)c2ccnc(NC3CC3)n2)cc1,2.97
19,CCOc1cc2ccccc2cc1CNCCCCCCNCc1cc2ccccc2cc1OCC,11.5
20,O=C(Nc1ccc(C(=O)Nc2cccc(C3=NCCN3)c2)cc1)Nc1ccc(C2=NCCN2)cc1,3.57
21,CC(C)COc1ccc(Cl)cc1Cc1ccc(-c2nc3cnc4ccccc4c3[nH]2)o1,7.23
22,COc1ccccc1C1CCN(C2CCC(NC(=O)/C=C/c3ccc(OC(F)(F)F)cc3)CC2)CC1 (stereo not given),11.7
23,CC(C)CNCc1ccc(OCc2cccc(COc3ccc(CNCC(C)C)cc3I)c2)c(I)c1,8.89

row,SMILES,IFI [%]
1,COc1cc(C)cc(CN2CCC(Cc3ccccc3)CC2)c1O,0.84
2,COc1ccc(/N=C(\N)Nc2ccccc2)nc1Cc1ccccc1,30.2
3,CCCCOc1cc(OC)c2ccccc2c1CCNCCCCNCCc1c(OCCCC)cc(OC)c2ccccc12,19.1
4,Cc1cccc2nc(-c3cccc(-c4cccc(NC(=O)COc5ccccc5C(N)=O)c4)c3)[nH]c12,6.09
5,Cc1cc(N[C@@H](Cc2ccccc2)C(=O)NCc2cccs2)nc(NCC2CCCCC2)n1,16.3
6,Nc1nccc2ccc(-c3ccc(NC(=O)Nc4cc(C(F)(F)F)ccc4F)cc3)cc12,20.2
7,COc1ccc(S(=O)(=O)Nc2ccc(C(=O)NCc3ccc(C(F)(F)F)cc3)cc2)cc1N1CCN(CC2CC2)CC1,20
8,c1ccc(Oc2ccc(Nc3ccnc(Nc4cccc(CNCCCN5CCOCC5)c4)n3)cc2)cc1,7.41
9,CCCCOc1cc2c(cc1OCC)C(C=Cc1ccc(Cl)cc1Cl)=NCC2,6.67
10,CCCCN1CCN(c2cc(NS(=O)(=O)c3cccc(C(=O)Nc4ccc(C(F)(F)F)cc4)c3)ccc2OC)CC1,3.55
11,CC(=NNC(S)=Nc1ccccc1Cl)c1ccccn1,6.57
12,CCC(C)c1ccc(NC(=O)c2ccc(S(=O)(=O)Nc3ccc(OC)c(N4CCN(CC5CC5)CC4)c3)cc2)cc1 (stereo not given),13.6
13,C#CCOc1ccc2ccccc2c1CNCCCCCCNCc1c(OCC#C)ccc2ccccc12,14.1
14,CCN(CC)CCN(Cc1ccc(-c2ccc(C(F)(F)F)cc2)cc1)C(=O)Cn1c(CCc2cc(F)c(F)c(F)c2)nc(=O)c2ccccc21,6.67
15,CC(C)(C)c1ccc(C(=O)NC2CCC(CCN3CCc4ccc(S(C)(=O)=O)cc4CC3)CC2)cc1C(F)(F)F (stereo not given),21.6
16,Cc1ccc2[nH]c(-c3ccccc3)cc(=NN=Cc3cccnc3)c2c1,1.52
17,O=[N+]([O-])c1ccc(/C=N/O)nc1,23.4
18,COc1ccc(CCNCCCCCCNCCc2ccccc2Cl)cc1OC,2.88
19,Cc1noc(C)c1-c1ccc2c(Nc3ccc([N+](=O)[O-])cc3)c(C(N)=O)cnc2c1,1.63
20,CCCCCCOc1ccc2ccccc2c1CNCCCCCCNCc1c(OCCCCCC)ccc2ccccc12,22.8
21,CCCCOC(=O)c1ccc(NC(=O)Nc2ccc(Cn3ncc(N4CCCNCC4)c(Cl)c3=O)cc2)cc1,5.97
22,COc1ccccc1C1CCN(C2CCC(NC(=O)c3cc(-c4ccc(Cl)cc4)cs3)CC2)CC1 (stereo not given),16.4
23,CCCN1CCN(c2cc(S(=O)(=O)Nc3ccc(C(=O)NCc4cccc(C(F)(F)F)c4)cc3)ccc2OC)CC1,24.1

row,SMILES,IFI [%]
1,Cc1cc(NC2CCN(Cc3ccccc3)CC2)nc(NCCCCc2ccccc2)n1,10.6
2,O=S(=O)(Nc1cccc(CCN2CCC(N3CCCCC3)CC2)c1)c1cccc2ccccc12,8.06
3,CCn1c(-c2nonc2N)nc2c(-c3cccc(NC(=O)Nc4ccc(C(F)(F)F)cc4)c3)ncc(OCCCN)c21,19.1
4,CC(CN1CCN(C)CC1)C(=O)Nc1ccc(-c2cccc(-c3nc4ccccc4[nH]3)c2)cc1 (stereo not given),4.59
5,COc1cccc(C(=O)Nc2ccc(Nc3nc(C)cc(N(C)C)n3)cc2)c1OC,7.14
6,COc1cccc(Nc2nccc(-c3c(-c4cccc(NC(=O)c5c(F)cccc5F)c4)nn4ccccc34)n2)c1,4.39
7,O=C(Nc1cccc(-c2cccc(-c3ccc(F)cc3)n2)c1)c1ccc([N+](=O)[O-])o1,19.1
8,[O-][s+]1nc(NCCCN(Cc2cccs2)c2ccccn2)c(NCc2ccccc2)n1 (stereo not given),4.83
9,Clc1ccc(/N=C(/NCCCCCCCN/C(=N\c2ccc(Cl)cc2)Nc2ccc(Cl)cc2)Nc2ccc(Cl)cc2)cc1,17.1
10,ON=C1c2cc(OCCN3CCCCC3)c(Cl)cc2-c2cc(Cl)c(OCCN3CCCCC3)cc21,9.42
11,COc1ccc2c(NN=Cc3ccc(Cl)cc3)ccnc2c1,2.26
12,COc1ccccc1CCNc1ncnc2c1[nH]c1ccc(F)cc12,20.5
13,Cc1ccc(Nc2nc(C)cc(NC3CC3)n2)cc1,4.62
14,O=[N+]([O-])c1ccc2nc(Nc3cccc(C(F)(F)F)c3)c(Nc3cccc(C(F)(F)F)c3)nc2c1,5.88
15,C=CCOC(=O)N1CCC(CNCc2ccc(-c3ccc(-c4nc5ccccc5[nH]4)s3)cc2)C1 (stereo not given),11
16,O=C(Nc1cccc(C(F)(F)F)c1)Nc1ccc2nonc2c1,22.5
17,CN1CCC(C(=O)Nc2cccc(-c3cccc(-c4nc5cc(F)ccc5[nH]4)c3)c2)CC1,4.24
18,COc1ccc(C(c2ccc(N(C)C)cc2)c2ccc(N(C)C)cc2)cc1,18.2
19,Cc1ccc(C(=O)Nc2ccc(Nc3ccnc4cc(-c5ccccn5)ccc34)cc2O)cc1,10.3
20,CCN(CC)/C(=N\CCCCCC/N=C(\NC(=N)c1ccc(Cl)cc1)N(CC)CC)NC(=N)c1ccc(Cl)cc1,12.2
21,Clc1ccc(Nc2nc3ccc(Cl)cc3nc2Nc2ccc(Cl)cc2)cc1,10.1

# Source: ChEMBL document CHEMBL1157539, “Thousands of chemical starting points for antimalarial lead identification” (Nature, 2010)
